Results as given in PubChem BioAssay (NCI).
The panel holds about 83,000 compounds, 20% with a hit somewhere; the sample as a whole holds those more often.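 Step 1: grow cells in 96-well plates. Step 2: add test compound at a single concentration. Step 3: incubate 48 h. Step 4: record percent growth.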 Calls of active or inactive are those of the source. The calls were made as follows: active = growth percent below 10; inactive = the rest.

Tests used:
Experiment in all cases: NCI-60 one-dose screen, 48 h (100 = growth as untreated, 0 = no growth, -100 = all killed)
Conditions in all cases: 10 µM unless noted
NCI-H23 lung = tested on: NCI-H23 lung
NCI-H226 lung = tested on: NCI-H226 lung
NCI-H322M lung = tested on: NCI-H322M lung
HOP-62 NSCLC = tested on: HOP-62 NSCLC
NCI-H460 lung = tested on: NCI-H460 lung
NCI-H522 lung = tested on: NCI-H522 lung
786-0 renal = tested on: 786-0 renal
COLO 205 colon = tested on: COLO 205 colon
DU-145 prostate = tested on: DU-145 prostate
K-562 leukemia = tested on: K-562 leukemia
MALME-3M melanoma = tested on: MALME-3M melanoma
MDA-MB-231 breast = tested on: MDA-MB-231 breast
RXF 393 renal = tested on: RXF 393 renal
SF-268 CNS = tested on: SF-268 CNS
SF-295 CNS = tested on: SF-295 CNS
SF-539 CNS = tested on: SF-539 CNS
UACC-257 melanoma = tested on: UACC-257 melanoma
M14 melanoma = tested on: M14 melanoma
HOP-92 NSCLC = tested on: HOP-92 NSCLC
A549/ATCC NSCLC = tested on: A549/ATCC NSCLC

SMILES	growth (NCI-H23 lung)	growth (NCI-H226 lung)	growth (NCI-H322M lung)	growth (HOP-62 NSCLC)	growth (NCI-H460 lung)	growth (NCI-H522 lung)	growth (786-0 renal)	growth (COLO 205 colon)	growth (DU-145 prostate)	growth (K-562 leukemia)	growth (MALME-3M melanoma)	growth (MDA-MB-231 breast)	growth (RXF 393 renal)	growth (SF-268 CNS)	growth (SF-295 CNS)	growth (SF-539 CNS)	growth (UACC-257 melanoma)	growth (M14 melanoma)	growth (HOP-92 NSCLC)	growth (A549/ATCC NSCLC)
O=[N+]([O-])CC(O)c1ccccc1 (stereo not given)	93.1% (inactive)	97.9% (inactive)	118% (inactive)	100% (inactive)	101% (inactive)	97.3% (inactive)	80.3% (inactive)	113% (inactive)	109% (inactive)	99.4% (inactive)	122% (inactive)	87.6% (inactive)	112% (inactive)	100% (inactive)	113% (inactive)	103% (inactive)	88.7% (inactive)	97.6% (inactive)		
CCN1/C(=C/C(C)=C/c2sc3ccc4ccccc4c3[n+]2CC)Sc2ccc3ccccc3c21	-65.5% (active)	-82.4% (active)		-65.2% (active)	-90.5% (active)	-77.3% (active)	-88.5% (active)	-83.6% (active)	-100% (active)	-23.7% (active)	-87% (active)	-82.5% (active)	-88.1% (active)	-91.1% (active)	-93% (active)	-98.1% (active)	-82.2% (active)	-79.8% (active)	-89.1% (active)	-76.8% (active)
O=C1C(=O)c2cc([N+](=O)[O-])ccc2-c2ccccc21	-71.8% (active)	-98.7% (active)	96.9% (inactive)	-93.3% (active)	16.4% (inactive)		-96.7% (active)	-56.9% (active)	-99.2% (active)	-9.39% (active)	-82.7% (active)	-50.6% (active)	-97.2% (active)	-84.4% (active)	-82.2% (active)	-93% (active)	-94.5% (active)	-90.2% (active)		-52.2% (active)
COC1=CC(=O)c2c(O)c3c(c(O)c2C1=O)CC(C)(O)OC3 (stereo not given)	-27% (active)	90.1% (inactive)		9.06% (active)	4.74% (active)	14.7% (inactive)	34% (inactive)	-61.7% (active)	12.7% (inactive)	13.4% (inactive)	-96.6% (active)	28.3% (inactive)	11.1% (inactive)	18.3% (inactive)	5.39% (active)	-2.19% (active)	5.54% (active)	-52.4% (active)	-16.4% (active)	2.13% (active)
CSc1nc(C)c(C(=O)CCN2CCN(c3ccccn3)CC2)s1	106% (inactive)	107% (inactive)	107% (inactive)		106% (inactive)	-64.2% (active)	101% (inactive)		102% (inactive)	93.6% (inactive)	102% (inactive)	101% (inactive)	100% (inactive)	102% (inactive)	102% (inactive)	99% (inactive)	99.7% (inactive)	99.9% (inactive)		102% (inactive)
CCCCCCCCCCCCN1C(C)=CS/C1=C\C=C\c1scc(C)[n+]1CCCCCCCCCCCC	10.8% (inactive)	40.6% (inactive)	96.8% (inactive)	35.5% (inactive)		3.47% (active)	37.3% (inactive)	8.86% (active)	43% (inactive)	4.52% (active)	29.9% (inactive)	20.2% (inactive)		40.3% (inactive)	-21.5% (active)	44.4% (inactive)	-14.2% (active)	30.5% (inactive)	36.8% (inactive)	16.6% (inactive)
O=C(Cc1ccccc1)C(F)(F)F	103% (inactive)	105% (inactive)		102% (inactive)	103% (inactive)	107% (inactive)	94% (inactive)	104% (inactive)	103% (inactive)	94.5% (inactive)	99.4% (inactive)	96.5% (inactive)	104% (inactive)	98.9% (inactive)	101% (inactive)	97% (inactive)	18.1% (inactive)	99.6% (inactive)	104% (inactive)	105% (inactive)
CCCCCCCCCCCCNCCCc1ccccc1	89.2% (inactive)	96.6% (inactive)	91.1% (inactive)	95% (inactive)	83.9% (inactive)	63.6% (inactive)	69.4% (inactive)	-50.8% (active)	84% (inactive)	2.28% (active)	82.5% (inactive)	61.3% (inactive)		80.6% (inactive)	102% (inactive)	69.6% (inactive)	82% (inactive)	52% (inactive)		
